# In PubChem BioAssay (NCI):
# This is part of a sample that, as a whole, favours compounds with a hit. Of some 83,000 tested, about 20% had one in any assay.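 Treatment: one concentration, 48 hours, 96-well format. Scoring: percent growth, with anything below 10 considered active.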 A number with no mark means an inactive call. The source made the active and inactive calls.
# Test system: SK-MEL-5 melanoma
# Experiment: NCI-60 one-dose screen, 48 h (100 = growth as untreated, 0 = no growth, -100 = all killed)
# Settings: 10 µM unless noted
row,SMILES,growth
1,COc1ccc(/C=C/c2nc(Nc3ccc(S(=O)(=O)Nc4cc(C)on4)cc3)c3ccccc3n2)cc1,43.5%
2,NS(=O)(=O)c1ccc(CCN2C(=O)c3cc(Cl)c(Cl)cc3C2=O)cc1,105%
3,C/C=C(\C)C(=O)NC1=CC[C@@]2(C)C(=CCC3C2CC[C@@]2(C)C3CC[C@@H]2C(C)N(C)C)C1=O (stereo partly specified),-34.7% (active)
4,O=c1c2c(c(=O)n1O)c1c3ccc[nH]c3nc1c1nc3[nH]cccc3c12,85.8%
5,Cc1ccc(C(=O)/C(=C\c2ccc([N+](=O)[O-])cc2)S(=O)Cc2ccc(F)cc2)cc1 (stereo unspecified),64.6%
6,O=C(Nc1ncc(Cc2cc(Cl)ccc2Cl)s1)c1cccs1,42.9%
7,O=C(C[n+]1cccc2ccccc21)c1ccc(O)c(O)c1,82.7%
8,OCc1cnccc1NCCCCOc1ccc(Oc2ccccc2)cc1,15.7%
9,Oc1cccc(CCc2ccc(Oc3cc(CCc4cccc(O)c4)cc(O)c3O)cc2)c1,70.2%
10,CC/C(=C\c1ccc(OC)cc1)C(=O)c1ccc(OC)cc1,101%
11,CN1C(N2CCN(S(=O)(=O)c3ccccc3)CC2)=NS(=O)(=O)c2ccccc21,104%
12,O=C1Nc2ccc(F)cc2/C1=C\c1c(-c2ccccc2)nc2ccccn12,61.5%
13,O=C(Cn1c(C(=O)c2ccccc2)nc2ccccc21)c1ccc(F)cc1,60.7%
14,COc1ccc(C(=O)c2nc3ccccc3n2CC(=O)c2ccc(Cl)cc2)cc1,20.5%
15,CC(=O)[C@@H]1CC[C@]2(C(N)=O)CC[C@]3(C)[C@H](CC[C@@H]4[C@@]5(C)CCCNC(C)(C)[C@@H]5CC[C@]43C)[C@@H]12,75.9%
16,Oc1c(Cl)cc(Cl)c(Cl)c1CNCCNCc1c(O)c(Cl)cc(Cl)c1Cl,-1.48% (active)
17,O=C1Nc2cc(Cl)ccc2/C1=C\c1c(-c2ccc(F)cc2)nc2ccccn12,-10.9% (active)
18,O=C(NO)c1ccc(-n2nc(-c3ccccc3)c3ccccc32)cc1,57.6%
19,O=C(CNCCN1CCOCC1)N1c2cccc3cccc(c23)N(C(=O)CNCCN2CCOCC2)C1c1cn(-c2ccccc2)nc1-c1cccc([N+](=O)[O-])c1,57.7%

row,SMILES,growth
1,O=C1c2cccc3c(-c4ccc5c(c4)ncn5C4CCCCC4)ccc(c23)C(=O)N1CCO,62%
2,CC(=O)Oc1ccc(/C=N/NC(N)=S)nc1,14.6%
3,NC(=S)N1N=C(c2ccccc2)CC1c1cn(-c2ccccc2)nc1-c1ccc(OCc2ccccc2)cc1 (stereo unspecified),99.4%
4,Cc1ccc(-c2nc3ccccn3c2/C=C2/C(=O)Nc3cc(Cl)ccc32)cc1,71.9%
5,Clc1ccc(-c2ccc(CNCC3CCNCC3)o2)c(-c2ccccc2)c1,-99.1% (active)
6,CC(=O)[C@H]1CCC/C=C/[C@@H]2C[C@H](O)C[C@H]2[C@H](O)/C=C/C(=O)O1,-94% (active)
7,CCOC(=O)c1cc(C(=O)c2ccc(Br)cc2)n2ccc(/C=C/c3cc[n+](CC(=O)c4ccc(OC)cc4)cc3)cc12,95.3%
8,COc1ccc(/C=C/c2nc(Nc3ccc(S(=O)(=O)Nc4nc(C)cc(C)n4)cc3)c3ccccc3n2)cc1,61.1%
9,Cc1ccc(C(=O)/C(=C/c2ccc([N+](=O)[O-])cc2)SCc2ccc(Cl)cc2)cc1,91%
10,O=C1c2c(c3c4cccc(F)c4[nH]c3c3ccc4ccccc4c23)C(=O)N1O,9.72% (active)
11,COc1ccc(C(=O)C2C(C#N)C(C#N)C3C=Cc4ccccc4N32)cc1 (stereo unspecified),15.2%
12,CCOC(=O)CC1CSC(N/N=C/c2ccc(-n3cccn3)cc2)=N1 (stereo unspecified),98.1%
13,CC(C)N1C(=O)/C(=C2\SC(=S)N(C(C)C)C2=O)SC1=S,97.9%
14,CC(C)(C)[Si](C)(C)OC1[C@@H](O[Si](C)(C)C(C)(C)C)[C@@H](CNC(=O)NC(=O)CCl)O[C@H]1n1cnc2c(NC(=O)Nc3ccccc3)ncnc21 (stereo partly specified),-87.7% (active)
15,COc1ccc(-c2nc3sccn3c2/C=C/C(=O)c2ccc3c(c2)OCO3)cc1,78.7%
16,O=C1c2ccccc2C(=O)c2c([N+](=O)[O-])ccc(Cl)c21,97.9%
17,COc1ccc(/C=C/c2nc(Nc3cccc(NC(C)=O)c3)c3ccccc3n2)cc1,87.5%
18,Cc1ccc(-n2nc3c(c(C#N)c2=O)CC(c2ccccc2[N+](=O)[O-])C([N+](=O)[O-])=C3O)cc1 (stereo unspecified),87.5%
19,COc1cc(OC)cc(C(=O)C[n+]2cccc3cc[nH]c32)c1,97.3%

# Test system: UACC-62 melanoma
# Experiment: as above
# Settings: 10 µM unless noted
row,SMILES,growth
1,COc1ccc(/C=C/c2nc(Nc3ccc(S(=O)(=O)Nc4cc(C)on4)cc3)c3ccccc3n2)cc1,17.5%
2,NS(=O)(=O)c1ccc(CCN2C(=O)c3cc(Cl)c(Cl)cc3C2=O)cc1,103%
3,C/C=C(\C)C(=O)NC1=CC[C@@]2(C)C(=CCC3C2CC[C@@]2(C)C3CC[C@@H]2C(C)N(C)C)C1=O (stereo partly specified),-16.1% (active)
4,O=c1c2c(c(=O)n1O)c1c3ccc[nH]c3nc1c1nc3[nH]cccc3c12,63%
5,Cc1ccc(C(=O)/C(=C\c2ccc([N+](=O)[O-])cc2)S(=O)Cc2ccc(F)cc2)cc1 (stereo unspecified),-34.5% (active)
6,O=C(Nc1ncc(Cc2cc(Cl)ccc2Cl)s1)c1cccs1,36.7%
7,O=C(C[n+]1cccc2ccccc21)c1ccc(O)c(O)c1,69.7%
8,OCc1cnccc1NCCCCOc1ccc(Oc2ccccc2)cc1,61.5%
9,Oc1cccc(CCc2ccc(Oc3cc(CCc4cccc(O)c4)cc(O)c3O)cc2)c1,73.3%
10,CC/C(=C\c1ccc(OC)cc1)C(=O)c1ccc(OC)cc1,78.7%
11,CN1C(N2CCN(S(=O)(=O)c3ccccc3)CC2)=NS(=O)(=O)c2ccccc21,94.4%
12,O=C1Nc2ccc(F)cc2/C1=C\c1c(-c2ccccc2)nc2ccccn12,60.7%
13,O=C(Cn1c(C(=O)c2ccccc2)nc2ccccc21)c1ccc(F)cc1,37.1%
14,COc1ccc(C(=O)c2nc3ccccc3n2CC(=O)c2ccc(Cl)cc2)cc1,13.2%
15,CC(=O)[C@@H]1CC[C@]2(C(N)=O)CC[C@]3(C)[C@H](CC[C@@H]4[C@@]5(C)CCCNC(C)(C)[C@@H]5CC[C@]43C)[C@@H]12,83.5%
16,Oc1c(Cl)cc(Cl)c(Cl)c1CNCCNCc1c(O)c(Cl)cc(Cl)c1Cl,-13.3% (active)
17,O=C1Nc2cc(Cl)ccc2/C1=C\c1c(-c2ccc(F)cc2)nc2ccccn12,10.6%
18,O=C(NO)c1ccc(-n2nc(-c3ccccc3)c3ccccc32)cc1,34.5%
19,O=C(CNCCN1CCOCC1)N1c2cccc3cccc(c23)N(C(=O)CNCCN2CCOCC2)C1c1cn(-c2ccccc2)nc1-c1cccc([N+](=O)[O-])c1,94.8%

row,SMILES,growth
1,O=C1c2cccc3c(-c4ccc5c(c4)ncn5C4CCCCC4)ccc(c23)C(=O)N1CCO,74.4%
2,CC(=O)Oc1ccc(/C=N/NC(N)=S)nc1,59.3%
3,NC(=S)N1N=C(c2ccccc2)CC1c1cn(-c2ccccc2)nc1-c1ccc(OCc2ccccc2)cc1 (stereo unspecified),86.3%
4,Cc1ccc(-c2nc3ccccn3c2/C=C2/C(=O)Nc3cc(Cl)ccc32)cc1,74.1%
5,Clc1ccc(-c2ccc(CNCC3CCNCC3)o2)c(-c2ccccc2)c1,-90.8% (active)
6,CC(=O)[C@H]1CCC/C=C/[C@@H]2C[C@H](O)C[C@H]2[C@H](O)/C=C/C(=O)O1,12.3%
7,CCOC(=O)c1cc(C(=O)c2ccc(Br)cc2)n2ccc(/C=C/c3cc[n+](CC(=O)c4ccc(OC)cc4)cc3)cc12,92.7%
8,COc1ccc(/C=C/c2nc(Nc3ccc(S(=O)(=O)Nc4nc(C)cc(C)n4)cc3)c3ccccc3n2)cc1,20.8%
9,Cc1ccc(C(=O)/C(=C/c2ccc([N+](=O)[O-])cc2)SCc2ccc(Cl)cc2)cc1,65.9%
10,O=C1c2c(c3c4cccc(F)c4[nH]c3c3ccc4ccccc4c23)C(=O)N1O,26.9%
11,COc1ccc(C(=O)C2C(C#N)C(C#N)C3C=Cc4ccccc4N32)cc1 (stereo unspecified),57.6%
12,CCOC(=O)CC1CSC(N/N=C/c2ccc(-n3cccn3)cc2)=N1 (stereo unspecified),92.5%
13,CC(C)N1C(=O)/C(=C2\SC(=S)N(C(C)C)C2=O)SC1=S,91.7%
14,CC(C)(C)[Si](C)(C)OC1[C@@H](O[Si](C)(C)C(C)(C)C)[C@@H](CNC(=O)NC(=O)CCl)O[C@H]1n1cnc2c(NC(=O)Nc3ccccc3)ncnc21 (stereo partly specified),-61.5% (active)
15,COc1ccc(-c2nc3sccn3c2/C=C/C(=O)c2ccc3c(c2)OCO3)cc1,57.2%
16,O=C1c2ccccc2C(=O)c2c([N+](=O)[O-])ccc(Cl)c21,96.5%
17,COc1ccc(/C=C/c2nc(Nc3cccc(NC(C)=O)c3)c3ccccc3n2)cc1,44.2%
18,Cc1ccc(-n2nc3c(c(C#N)c2=O)CC(c2ccccc2[N+](=O)[O-])C([N+](=O)[O-])=C3O)cc1 (stereo unspecified),78.3%
19,COc1cc(OC)cc(C(=O)C[n+]2cccc3cc[nH]c32)c1,89.8%
